The values that follow come from article PMC4336329 (PLoS ONE, 2015).

About 14,000 (4.5%) of roughly 310,000 compounds showed an effect of 50% or more. The effect is printed as a negative number. Shown is part of a subset that was picked to be rich in strong results.
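Note: peak tail current of the secondary pulse compared with the same well before compound.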

human ether-à-go-go-related gene (hERG) potassium channel, sequence (Q12809 whole entry, looked up): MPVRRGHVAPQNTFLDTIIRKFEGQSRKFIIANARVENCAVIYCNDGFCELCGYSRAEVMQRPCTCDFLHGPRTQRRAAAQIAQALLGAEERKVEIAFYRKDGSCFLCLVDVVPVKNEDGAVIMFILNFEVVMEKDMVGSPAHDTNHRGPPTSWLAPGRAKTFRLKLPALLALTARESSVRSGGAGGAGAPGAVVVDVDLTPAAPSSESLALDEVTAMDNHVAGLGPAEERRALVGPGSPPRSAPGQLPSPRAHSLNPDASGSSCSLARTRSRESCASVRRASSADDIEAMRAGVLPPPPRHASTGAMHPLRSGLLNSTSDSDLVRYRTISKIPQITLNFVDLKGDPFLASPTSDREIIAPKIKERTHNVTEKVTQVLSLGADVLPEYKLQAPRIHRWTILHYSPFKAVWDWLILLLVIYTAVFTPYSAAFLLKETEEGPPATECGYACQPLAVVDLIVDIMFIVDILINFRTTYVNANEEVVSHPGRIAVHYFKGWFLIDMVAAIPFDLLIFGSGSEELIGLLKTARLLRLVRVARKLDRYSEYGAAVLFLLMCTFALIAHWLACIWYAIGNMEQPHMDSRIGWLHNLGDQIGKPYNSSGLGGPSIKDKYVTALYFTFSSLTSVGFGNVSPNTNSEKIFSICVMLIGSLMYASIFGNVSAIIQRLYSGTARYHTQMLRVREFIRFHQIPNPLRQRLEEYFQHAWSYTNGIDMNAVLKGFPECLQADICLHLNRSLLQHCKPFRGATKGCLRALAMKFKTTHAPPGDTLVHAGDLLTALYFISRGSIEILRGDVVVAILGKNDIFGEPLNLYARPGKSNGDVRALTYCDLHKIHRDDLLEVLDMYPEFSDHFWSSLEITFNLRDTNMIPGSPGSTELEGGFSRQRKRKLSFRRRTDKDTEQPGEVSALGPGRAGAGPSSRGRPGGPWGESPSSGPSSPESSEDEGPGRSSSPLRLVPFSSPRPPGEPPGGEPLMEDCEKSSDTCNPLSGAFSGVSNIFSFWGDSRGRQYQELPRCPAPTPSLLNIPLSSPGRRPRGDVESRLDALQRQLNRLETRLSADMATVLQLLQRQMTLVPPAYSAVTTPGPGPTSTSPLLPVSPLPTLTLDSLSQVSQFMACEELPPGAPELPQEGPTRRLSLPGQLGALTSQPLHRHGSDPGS

This assay concerns the target human ether-à-go-go-related gene (hERG) potassium channel (human, UniProt Q12809). In words: primary screen, population patch clamp on CHO cells stably expressing hERG; higher = less effect of the substance.
`COc1ccc(-c2nc(CN3CCN(C(=O)c4ccco4)CC3)c(C)o2)c(OC)c1C`: the “hERG current change (%, negative = inhibition) at 10uM” value was found to be -18%.
With `Cc1cc(C)nc(/N=C(\N)Nc2ccccc2-c2ccccc2)n1` the figure was -43.2%; with `Cc1cccc(-n2ncc(C#N)c2-n2cccc2)c1`, -5.85%; with `Cc1ccc(C2=NN(CCC(=O)N3CCC4(CC3)OCCO4)C(=O)CC2)cc1`, -57.5%.
With `COc1ccc(C(=O)NC(C)c2ccncc2)cc1S(=O)(=O)N(C)Cc1ccccc1` (stereo not drawn) the figure was -61%; with `Cc1nc2ccc(C(=O)Nc3ccccc3Cl)cc2s1`, 10.5%; with `Cc1ccc(NC(=O)N2CCN(C(=O)C3CCCO3)CC2)cc1` (stereo not drawn), 9.64%.
With `COc1ccc(C(=O)NC(=S)NNC(=O)c2ccccc2C)cc1` the figure was 17.7%.
Turning to `C[C@H](NC(=O)[C@@H]1CSC2c3ccccc3C(=O)N21)C(=O)NC1CCCC1` (stereo partly drawn), the “hERG current change (%, negative = inhibition) at 10uM” value is given as 10.5%.
For `CCN(CC)CCNC(=O)NC(=O)c1ccc(Cl)cc1` the value was -63%; for `O=C(Nc1ccc2c(c1)OCCO2)c1ccc(Br)cc1`, -3.81%.
As for `CCC1CCC(N2CCN(c3cccc(OC)c3)CC2)CC1` (stereo not drawn), the “hERG current change (%, negative = inhibition) at 10uM” value is -33.7%.
With `CCN(CC)C(=O)CCc1nnc(CCc2c[nH]c3ccccc23)o1` the figure was 6.93%; with `Cc1ccc(-n2nnnc2SCC(=O)NCC2(N3CCCCC3)CCCCC2)c(C)c1`, -284%.
For `CCOC(=O)N1CCN(S(=O)(=O)/C=C/c2ccccc2)CC1` the value was -17.5%; for `Cc1cc(C(=O)NNC(=O)c2cccs2)c(C)o1`, 7.06%; for `Cl.Fc1ccc(CN2C3=NCCCN3c3ccccc32)cc1`, -71.2%.
Turning to `CCOc1ccc(OCCC(=O)N2CCc3cc(OC)c(OC)cc3C2)cc1`, the “hERG current change (%, negative = inhibition) at 10uM” value is -20.6%.
For `C=CC(=O)N=c1sc2ccccc2n1-c1ccccc1` the value was -6.08%; for `O=C(CSc1nnc2ccc(-c3cccnc3)nn12)Nc1ccc(F)cc1F`, -64.9%; for `Cn1nc(-c2ccc(C(=O)O)cc2)c2ccccc2c1=O`, 11.6%.
With `COc1ccc(NC(=O)COC(=O)c2cc(Cl)ccc2O)cc1S(=O)(=O)N1CCCCC1` the figure was 10.5%.
With `Fc1ccc(NC(=S)Nc2ccccc2OC(F)F)cc1Cl` the figure was 9.18%; with `COCCn1c(=O)[nH]c2cc(C(=O)NCCN3CCN(c4cccc(Cl)c4)CC3)ccc2c1=O`, 12.8%.
Regarding `O=C(NCCCN1CCOCC1)C(=O)NCc1ccco1`, the “hERG current change (%, negative = inhibition) at 10uM” value is given as -1.68%.
For `CN(C)C(CNC(=O)c1cccs1)c1cccnc1` (stereo not drawn) the value was 18.7%; for `O=S(=O)(c1cccc(-c2n[nH]c(=S)o2)c1)N1CCOCC1`, 14.9%; for `C=CCc1ccc(OCC(O)CN2CCCCC2)c(OC)c1` (stereo not drawn), -54.8%.
With `Cc1nc2sccn2c(=O)c1S(=O)(=O)N1CCN(c2cccc(Cl)c2)CC1` the figure was -0.478%.
With `COc1ccc(C(=O)NCCc2ccc(Cl)cc2)cc1S(=O)(=O)N1CCCCC1C` (stereo not drawn) the figure was -52.3%; with `CCn1cc(C(=O)N2CCc3ccccc3C2)c(=O)c2cc(S(=O)(=O)N3CCCCC3)ccc21`, -40.7%; with `CNC(=O)CSc1nnnn1-c1ccc(C)cc1C`, 7.63%.
Consider `Cc1onc(-c2ccccc2)c1NC(=O)N(CCC(=O)O)Cc1ccccc1`, for which the “hERG current change (%, negative = inhibition) at 10uM” value is on record as 2.16%.
For `COc1cccc(-c2ccc(NC(=O)C3CCCN(Cc4ccc(CO)o4)C3)cc2)c1` (stereo not drawn) the value was 2.83%; for `Cc1cc(S(=O)(=O)N2CCOCC2)ccc1OCC(=O)Nc1cccc(C(F)(F)F)c1`, 19.8%; for `CCOC(=O)N1CCN(C(=O)/C(=C/c2ccc(N(C)C)cc2)NC(=O)c2ccccc2)CC1`, -45.6%.
With `COc1ccccc1N1CCN(C(=O)CCCn2nc(C)c([N+](=O)[O-])c2C)CC1` the figure was -19.1%; with `Cc1cccn2c(=O)c3cc(C(=O)NCCN4CCOCC4)c(=N)n(CCCN4CCOCC4)c3nc12`, 15.2%; with `O=C(COc1cccc2c1CCN(Cc1ccccc1)C2=O)NCc1ccco1`, -70.3%.
For `CC(Sc1nc2cc(Cl)ccc2s1)C(=O)Nc1ccc2c(c1)OCO2` (stereo not drawn) the value was 6.08%; for `C/C=C\C=C\C(=O)Nc1cccc(C2=NOC3(C2)C[C@@H](C(N)=O)N(C(=O)C(c2ccccc2)c2ccccc2)C3)c1` (stereo partly drawn), 0.545%; for `CC1=NN(C(=O)Cc2ccc(C)cc2)C(O)(c2cccnc2)C1` (stereo not drawn), 10.1%.
`COc1ccc(C(=O)NC2CC2)cc1OC1CCN(Cc2ccc(F)c(F)c2)CC1`: the “hERG current change (%, negative = inhibition) at 10uM” value is listed as -75.2%.
With `COc1ccc(C(=O)N/C(=C\c2cn(C)c3ccccc23)C(=O)N2CCOCC2)cc1` the figure was -10.9%; with `CCCCCCCCn1c(=O)c(C(=O)OCC)c(O)c2ccccc21`, 14.5%.
